# PubChem BioAssay (NCATS)
# Records with an inconclusive call do not appear. Unmarked numbers belong to inactive results. Activity calls are given as the source filed them. Unless noted, the call rests on the fitted dose curve; in most records, active means well fitted curve in the direction sought with a large enough effect; inconclusive means small, poorly fitted or top-dose-only effect, or another doubt; inactive means no such curve, though single readings can be large; an effect the other way counts as inactive or inconclusive.
# Legend:
# [1] = biological target: ATP-dependent 6-phosphofructokinase (Trypanosoma brucei brucei) (UniProt O15648); assay: qHTS Assay to Find Inhibitors of T. brucei phosphofructokinase: hit validation (AID 492961);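 further: luminescence reports ADP formed as PFK phosphorylates fructose-6-phosphate with ATP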
# Chain of ATP-dependent 6-phosphofructokinase (Trypanosoma brucei brucei) (O15648 whole entry, looked up): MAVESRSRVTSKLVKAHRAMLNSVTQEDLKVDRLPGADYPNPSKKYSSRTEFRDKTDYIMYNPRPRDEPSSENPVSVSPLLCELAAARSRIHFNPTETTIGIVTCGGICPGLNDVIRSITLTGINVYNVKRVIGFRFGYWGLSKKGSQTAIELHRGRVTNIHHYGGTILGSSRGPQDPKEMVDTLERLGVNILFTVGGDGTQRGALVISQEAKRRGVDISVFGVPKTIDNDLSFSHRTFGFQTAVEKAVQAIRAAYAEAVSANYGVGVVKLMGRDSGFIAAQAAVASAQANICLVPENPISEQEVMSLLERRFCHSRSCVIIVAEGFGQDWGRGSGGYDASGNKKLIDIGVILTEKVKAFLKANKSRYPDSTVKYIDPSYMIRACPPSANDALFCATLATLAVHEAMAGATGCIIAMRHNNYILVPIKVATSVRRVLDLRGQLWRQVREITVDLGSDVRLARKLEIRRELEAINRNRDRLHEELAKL
# Method in brief: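 Measures ADP output of PFK (1.25 nM) at 0.1 mM ATP, 0.5 mM F6P, pH 8.0 TEA buffer with 5 mM MgCl2. No-enzyme wells define full inhibition; uninhibited enzyme wells define zero.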
# [2] = biological target: Ubiquitin carboxyl-terminal hydrolase 1 (Homo sapiens) (UniProt O94782); assay: Inhibitors of USP1/UAF1: Pilot qHTS (AID 504865);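 further: rhodamine fluorescence freed from ubiquitin-rhodamine substrate followed over time; top concentration of the series differs between compounds; nearly all actives have a fitted effect of over 35% in size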
# Chain of Ubiquitin carboxyl-terminal hydrolase 1 (Homo sapiens) (O94782 whole entry, looked up): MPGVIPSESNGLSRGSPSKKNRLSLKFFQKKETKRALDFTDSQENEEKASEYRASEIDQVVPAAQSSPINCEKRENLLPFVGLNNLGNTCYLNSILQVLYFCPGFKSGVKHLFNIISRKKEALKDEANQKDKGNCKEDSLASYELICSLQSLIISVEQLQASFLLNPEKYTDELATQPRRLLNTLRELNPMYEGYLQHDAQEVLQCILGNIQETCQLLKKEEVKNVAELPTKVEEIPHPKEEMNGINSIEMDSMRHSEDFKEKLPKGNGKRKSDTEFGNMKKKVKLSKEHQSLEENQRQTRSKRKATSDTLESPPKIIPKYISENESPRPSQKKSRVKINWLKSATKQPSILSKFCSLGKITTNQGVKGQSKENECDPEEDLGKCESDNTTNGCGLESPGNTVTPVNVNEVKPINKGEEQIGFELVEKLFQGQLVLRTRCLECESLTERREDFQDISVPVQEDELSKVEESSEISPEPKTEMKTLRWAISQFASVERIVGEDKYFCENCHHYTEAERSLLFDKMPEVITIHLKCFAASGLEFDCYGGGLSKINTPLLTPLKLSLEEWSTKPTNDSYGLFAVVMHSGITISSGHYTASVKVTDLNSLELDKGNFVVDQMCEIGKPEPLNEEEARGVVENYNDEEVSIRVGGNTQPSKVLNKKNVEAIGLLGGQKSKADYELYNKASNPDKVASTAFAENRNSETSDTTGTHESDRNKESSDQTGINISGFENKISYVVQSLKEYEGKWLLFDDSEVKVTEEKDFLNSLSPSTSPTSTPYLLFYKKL
# Method in brief: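 In 50mM HEPES pH 7.8 containing 0.5mM EDTA, 1mM TCEP, 0.1 mg/ml BSA and 0.01% Tween-20, 1nM USP1/UAF1 is exposed to compound for 15 min, then Ub-Rho (150nM final) is added and fluorescence is read over time.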
# [3] = biological target: Luciferin 4-monooxygenase (Photinus pyralis) (UniProt P08659); assay: Biochemical firefly luciferase enzyme assay for NPC (AID 624030);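 further: purified P. pyralis luciferase at 10 nM with luciferin and ATP substrate; nearly all actives have a fitted effect of over 70% in size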
# Chain of Luciferin 4-monooxygenase (Photinus pyralis) (P08659 whole entry, looked up): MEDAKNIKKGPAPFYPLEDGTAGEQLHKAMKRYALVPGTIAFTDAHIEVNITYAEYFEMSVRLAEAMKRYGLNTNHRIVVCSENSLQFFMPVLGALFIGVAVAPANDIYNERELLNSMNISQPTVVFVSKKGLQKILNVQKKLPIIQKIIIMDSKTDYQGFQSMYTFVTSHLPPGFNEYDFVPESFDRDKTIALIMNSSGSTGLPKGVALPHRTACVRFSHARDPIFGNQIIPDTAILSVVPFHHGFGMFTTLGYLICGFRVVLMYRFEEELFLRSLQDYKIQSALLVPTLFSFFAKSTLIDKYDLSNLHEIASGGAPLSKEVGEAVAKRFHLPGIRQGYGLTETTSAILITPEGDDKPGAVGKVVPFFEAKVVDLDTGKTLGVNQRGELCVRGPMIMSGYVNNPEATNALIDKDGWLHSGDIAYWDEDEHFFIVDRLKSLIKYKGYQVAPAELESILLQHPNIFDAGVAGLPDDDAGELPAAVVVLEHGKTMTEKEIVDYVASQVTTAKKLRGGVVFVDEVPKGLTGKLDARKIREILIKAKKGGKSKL
# Method in brief: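 Direct inhibition of firefly luciferase enzyme (10 nM final, 50 mM Tris Acetate) assessed by luminescence within 5 minutes. Percent activity scaled between DMSO and PTC124 positive control, with concentration-effect curves classified by fit quality and response.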
# [4] = S16 Schwann cell viability assay (CellTiter-Glo assay) (AID 624031);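 further: native untransfected S16 rat Schwann cells; nearly all actives have a fitted effect of over 70% in size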
# Method in brief: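 Counter-screen for cytotoxicity: parental S16 rat Schwann cells lacking the PMP22 reporters, treated 24 h with compound, viability from cellular ATP by CellTiter-Glo luminescence, normalized to DMSO (0%) and no-cell wells.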
# [5] = S16 Schwann cell PMP22 intronic element firefly luciferase assay (AID 624032); further: potency means the concentration at half of the fitted maximal effect; nearly all actives have a fitted effect of over 30% in size
# Method in brief: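 Luciferase reporter of PMP22 intronic-element expression in stably transfected S16 rat Schwann cells, read by ONE-Glo luminescence after 24 h compound exposure at 37 C. Activity scaled between DMSO (0%) and positive-control PTC124; concentration-effect curves quality-classified.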
# [6] = S16 Schwann cell PMP22 intronic element beta-lactamase assay (AID 624044; calls by dose curve; further: nearly all actives have a fitted effect of over 15% in size); settings: S16 rat Schwann cells, PMP22 element beta-lactamase FRET, 24 h; ratio activity, negative = inhibition: at 38.3 µM (top of the series)
# Method in brief: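 Beta-lactamase reporter under a PMP22 intronic regulatory element in stable S16 rat Schwann cells; 24 h compound exposure. 460 nm blue signal normalized between DMSO (0%) and potassium clavulanate, with 535 nm FRET tracking viability; curves classed by r2 and response.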
# [7] = qHTS profiling for inhibitors of Plasmodium falciparum proliferation (AID 504749); further: potency means the concentration at half of the fitted maximal effect; nearly all actives have a fitted effect of over 60% in size; settings: P. falciparum in erythrocytes, SYBR Green DNA, 72 h
# Method in brief: (§1)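 In a 72 h erythrocytic culture (37 C, humidified, 5% CO2) at 2.5% hematocrit and 0.3% starting parasitemia, compounds were tested; SYBR Green I in detergent lysis buffer stained parasite DNA overnight.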
# [8] = tested on: 3D7; assay: as above; settings: P. falciparum in erythrocytes, SYBR Green DNA, 72 h; series mostly up to 28.7 µM
# Method in brief: as §1
# [9] = tested on: 7G8; assay: as above; settings: P. falciparum in erythrocytes, SYBR Green DNA, 72 h; series mostly up to 28.7 µM
# Method in brief: as §1
# [10] = tested on: AA1029; assay: as above; settings: P. falciparum in erythrocytes, SYBR Green DNA, 72 h; series mostly up to 28.7 µM
# Method in brief: as §1
# [11] = tested on: AS120; assay: as above; settings: P. falciparum in erythrocytes, SYBR Green DNA, 72 h; series mostly up to 28.7 µM
# Method in brief: as §1
# [12] = tested on: ATS189; assay: as above; settings: P. falciparum in erythrocytes, SYBR Green DNA, 72 h; series mostly up to 28.7 µM
# Method in brief: as §1
# [13] = tested on: ATS95; assay: as above; settings: P. falciparum in erythrocytes, SYBR Green DNA, 72 h; series mostly up to 28.7 µM
# Method in brief: as §1
# [14] = tested on: C2A; assay: as above; settings: P. falciparum in erythrocytes, SYBR Green DNA, 72 h; series mostly up to 28.7 µM
# Method in brief: as §1
# [15] = tested on: CP185; assay: as above; settings: P. falciparum in erythrocytes, SYBR Green DNA, 72 h; series mostly up to 28.7 µM
# Method in brief: as §1
# [16] = tested on: CP191; assay: as above; settings: P. falciparum in erythrocytes, SYBR Green DNA, 72 h; series mostly up to 28.7 µM
# Method in brief: as §1
# [17] = tested on: CP192; assay: as above; settings: P. falciparum in erythrocytes, SYBR Green DNA, 72 h; series mostly up to 28.7 µM
# Method in brief: as §1
# [18] = tested on: CP194; assay: as above; settings: P. falciparum in erythrocytes, SYBR Green DNA, 72 h; series mostly up to 28.7 µM
# Method in brief: as §1
# [19] = tested on: CP201; assay: as above; settings: P. falciparum in erythrocytes, SYBR Green DNA, 72 h; series mostly up to 28.7 µM
# Method in brief: as §1
# [20] = tested on: CP203; assay: as above; settings: P. falciparum in erythrocytes, SYBR Green DNA, 72 h; series mostly up to 28.7 µM
# Method in brief: as §1
# [21] = tested on: CP211; assay: as above; settings: P. falciparum in erythrocytes, SYBR Green DNA, 72 h; series mostly up to 28.7 µM
# Method in brief: as §1
# [22] = tested on: CP215; assay: as above; settings: P. falciparum in erythrocytes, SYBR Green DNA, 72 h; series mostly up to 28.7 µM
# Method in brief: as §1
# [23] = tested on: CP217; assay: as above; settings: P. falciparum in erythrocytes, SYBR Green DNA, 72 h; series mostly up to 28.7 µM
# Method in brief: as §1
# [24] = tested on: CP237; assay: as above; settings: P. falciparum in erythrocytes, SYBR Green DNA, 72 h; series mostly up to 28.7 µM
# Method in brief: as §1
# [25] = tested on: CP238; assay: as above; settings: P. falciparum in erythrocytes, SYBR Green DNA, 72 h; series mostly up to 28.7 µM
# Method in brief: as §1
# [26] = tested on: CP247; assay: as above; settings: P. falciparum in erythrocytes, SYBR Green DNA, 72 h; series mostly up to 28.7 µM
# Method in brief: as §1
# [27] = tested on: CP250; assay: as above; settings: P. falciparum in erythrocytes, SYBR Green DNA, 72 h; series mostly up to 28.7 µM
# Method in brief: as §1
# [28] = tested on: CP252; assay: as above; settings: P. falciparum in erythrocytes, SYBR Green DNA, 72 h; series mostly up to 28.7 µM
# Method in brief: as §1
# [29] = tested on: CP256; assay: as above; settings: P. falciparum in erythrocytes, SYBR Green DNA, 72 h; series mostly up to 28.7 µM
# Method in brief: as §1
# [30] = tested on: CP260; assay: as above; settings: P. falciparum in erythrocytes, SYBR Green DNA, 72 h; series mostly up to 28.7 µM
# Method in brief: as §1
# [31] = tested on: CP262; assay: as above; settings: P. falciparum in erythrocytes, SYBR Green DNA, 72 h; series mostly up to 28.7 µM
# Method in brief: as §1
# [32] = tested on: CP265; assay: as above; settings: P. falciparum in erythrocytes, SYBR Green DNA, 72 h; series mostly up to 28.7 µM
# Method in brief: as §1
compound,measurement,setting,value
CO[C@H]1OC2O[C@@]3(C)CC[C@H]4[C@H](C)CC[C@@H]([C@H]1C)[C@@]24OO3 (stereo partly drawn),Potency,[1],inactive
same,Potency,[2],inactive
same,Potency,[3],inactive
same,Potency,[4],inactive
same,Potency,[5],3220 nM (active)
same,Potency,[6],inactive
same,Potency,[7]; parasite line A,25.1 nM (active)
same,Potency,[7]; parasite line B,15.8 nM (active)
same,Potency,[8],14.1 nM (active)
same,Potency,[9],2.2 nM (active)
same,Potency,[10],31.6 nM (active)
same,Potency,[11],22.4 nM (active)
same,Potency,[12],14.1 nM (active)
same,Potency,[13],25.1 nM (active)
same,Potency,[14],35.5 nM (active)
same,Potency,[15],31.6 nM (active)
same,Potency,[16],11.2 nM (active)
same,Potency,[17],37.9 nM (active)
same,Potency,[18],60.1 nM (active)
same,Potency,[19],75.7 nM (active)
same,Potency,[20],30.1 nM (active)
same,Potency,[21],75.7 nM (active)
same,Potency,[22],30.1 nM (active)
same,Potency,[23],31.6 nM (active)
same,Potency,[24],15.8 nM (active)
same,Potency,[25],22.4 nM (active)
same,Potency,[26],25.1 nM (active)
same,Potency,[27],63.1 nM (active)
same,Potency,[28],31.6 nM (active)
same,Potency,[29],12.6 nM (active)
same,Potency,[30],14.1 nM (active)
same,Potency,[31],33.8 nM (active)
same,Potency,[32],3.2 nM (active)
